Measured values published in PubChem BioAssay (NCATS).
Inconclusive results are not listed. Entries that show only a call come without a potency. Calls of active or inactive are those of the source. The call rests on the fitted dose curve; in most records, active means well fitted inhibition curve with a large enough effect; inconclusive means small, poorly fitted or top-dose-only effect, or effect the other way; inactive means flat fitted curve, though single readings scatter.

These compounds were tested against ATP-dependent 6-phosphofructokinase (Trypanosoma brucei brucei) (UniProt O15648) (assay: qHTS Assay to Find Inhibitors of T. brucei phosphofructokinase: hit validation (AID 492961;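 further: luminescence reports ADP formed as PFK phosphorylates fructose-6-phosphate with ATP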)). Conditions: T. brucei PFK, ADP-Glo luminescence; series mostly up to 51.4 µM.
Summary of the method: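 In this biochemical qHTS validation, titrated compounds were tested against 1.25 nM PFK with 0.1 mM ATP and 0.5 mM F6P. Percent activity came from controls lacking or containing enzyme.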

Chain of ATP-dependent 6-phosphofructokinase (Trypanosoma brucei brucei) (O15648 whole entry, looked up): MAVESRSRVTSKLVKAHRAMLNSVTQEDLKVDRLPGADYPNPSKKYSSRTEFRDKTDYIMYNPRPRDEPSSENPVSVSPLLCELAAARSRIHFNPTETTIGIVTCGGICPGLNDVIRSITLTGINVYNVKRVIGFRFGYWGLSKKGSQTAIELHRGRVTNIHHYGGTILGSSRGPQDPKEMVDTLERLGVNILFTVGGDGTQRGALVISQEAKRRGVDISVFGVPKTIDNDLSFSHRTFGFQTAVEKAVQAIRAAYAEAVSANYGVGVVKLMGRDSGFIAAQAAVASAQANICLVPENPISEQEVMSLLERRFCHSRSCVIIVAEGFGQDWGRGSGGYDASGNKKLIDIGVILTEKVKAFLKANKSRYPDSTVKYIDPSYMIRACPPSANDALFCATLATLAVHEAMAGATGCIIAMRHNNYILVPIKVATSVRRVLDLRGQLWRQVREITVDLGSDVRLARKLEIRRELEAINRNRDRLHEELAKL

Row | Compound | Potency
1 | COc1cc(C)c(Cc2cnc(N)nc2N)cc1OC | inactive
2 | Cc1cc(O)cc2c1O[C@](C)(CCC[C@H](C)CCC[C@H](C)CCCC(C)C)CC2 | inactive
3 | CC(C)(C)NCC(O)COc1ccc(NC(=O)NC2CCCCC2)cc1 (stereo not drawn) | inactive
4 | CC(=O)c1ccc2c(c1)N(CCCN(C)C)c1ccccc1S2 | inactive
5 | NCCNCCNCCN | inactive
6 | CC12CCC(CC1)C(C)(C)O2 | inactive
7 | CC(=O)Oc1ccc(C2(c3ccc(OC(C)=O)cc3)C(=O)Nc3ccccc32)cc1 | inactive
8 | Nc1nc2c(ncn2CCC(CO)CO)c(=O)[nH]1 | inactive
9 | [O-][n+]1cccc(CO)c1 | inactive
10 | CCC(=O)Nc1ccc(O)cc1 | inactive
11 | O=c1cc[nH]c(=S)[nH]1 | inactive
12 | NC(=O)NNc1ccccc1 | inactive
13 | CC(=O)Nc1ccc(/C=N/NC(N)=S)cc1 | inactive
